# Results as given in PubChem BioAssay (NCI).
# About 83,000 compounds went through this panel and 20% of them were active in at least one assay; those are over-represented in the sample as a whole.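 Step 1: grow cells in 96-well plates. Step 2: add test compound at a single concentration. Step 3: incubate 48 h. Step 4: record percent growth.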 A number with no mark means an inactive call. Active and inactive are the calls of the source.
# Tested on: SR leukemia
# Assay: NCI-60 one-dose screen, 48 h (100 = growth as untreated, 0 = no growth, -100 = all killed)
# Details: 10 µM
# Method: Growth inhibition of the SR human tumor cell line is measured as a screen for anti-cancer activity. Cells are grown in 96 well plates and exposed to the test compound for 48 hours. Compounds are tested at a single concentration, which is 10^-5 M for most compounds. The reported endpoint is percent growth (GI% or GIPRCNT), where numbers from 0 - 100% represent growth inhibition, and numbers from -100% - 0 represent cell death. For example, a value of 40 represents 60% growth inhibition. A value of 0 means no net growth occurred over the course of the experiment. A value of -40 indicates 40% of cells at the beginning of the experiment died by the end of the experiment. A value of -100 means all cells are dead at the end of the experiment.
# NCI-60 Human Tumor Cell Lines Screen was performed using the standard one-dose NCI protocol, which is described in more detail at https://dtp.cancer.gov/discovery_development/nci-60/default.htm.
# Compounds with GIPRCNT values below 10 were considered active. Activity score was based on GIPRCNT using the following formula: […]
# Score is 0 for GIPRCNT values of 100 or above, 50 for GIPRCNT values of 0, and 100 for GIPRCNT values of -100.
row,Compound,growth
1,CC(C)=C1CCC(C)C/C1=N\N=C(N)N (stereo not given),105%
2,O=C(/C=C/c1nnc2n(Cc3ccccc3)c(=O)c3c4c(sc3n12)CCCC4)c1ccccc1,-5.47% (active)
3,O=C(N/N=C\c1cc(Cl)ccc1O)c1ccncc1,26.8%
4,CC(C)c1[nH]nc2c(NCc3ccc(-c4ccccn4)cc3)nc(SCCN(C)C)nc12,-10.3% (active)
5,CC(C)OP(=O)(O)c1ncc(-c2ccc(C(F)(F)F)cc2)c(NC2CCCCCC2)n1,86.3%
6,Nc1ccccc1NC(=O)CCCCCCC(=O)Nc1ccc2c(c1)/C(=C/c1ccc[nH]1)C(=O)N2,26.8%
7,CS(=O)(=O)Nc1ccc(OCc2nnc(-c3ccc(Cl)cc3)o2)c(F)c1,81.2%
8,O=C(COc1ccc(-c2nc3ccccc3[nH]2)cc1)N=Nc1c(O)[nH]c2ccccc12,1.13% (active)
9,COc1ccc(NC(=O)c2sc3nc4c(cc3c2N)C(O)CCC4)cc1 (stereo not given),67.6%
10,CCOc1nc(-c2ccccc2)cc2c(O)c(C(=O)N/N=C/c3ccc(OC)cc3)[nH]c(=O)c12,112%
11,O=S(=O)(NC1c2ccccc2Oc2ccccc21)c1cc(Cl)ccc1Cl,66.8%
12,O=[N+]([O-])c1ccc2c(c1)Cc1cc(I)ccc1-2,92.4%
13,O=C(N/N=c1/ccoc2cccnc12)N1CCN(c2ncccn2)CC1,20.6%
14,O=C(c1ccccc1)C(Sc1ccccc1)c1ccccc1 (stereo not given),49.2%
15,O=C(Nc1ccc(OCc2nnc(-c3ccccc3)o2)c(F)c1)Nc1ccc(Cl)c(Cl)c1,6.91% (active)
16,Oc1ccc(/C=N\Nc2ccccn2)c(O)c1,11.7%
17,O=C(CCCC(=O)N/N=C/c1cc(Cl)ccc1O)N/N=C\c1cc(Cl)ccc1O,1.74% (active)
18,COc1ccc(C2CC(c3ccc(-c4ccccc4)cc3)=NN2c2ccc(S(N)(=O)=O)cc2)cc1 (stereo not given),80%
19,O=C(NCCCl)c1cc(Cl)cc(Cl)c1,103%
20,C#CCn1c(-c2cccc(OCCCCl)c2)nc2c1c(=O)n(C)c(=O)n2C,43.6%

row,Compound,growth
1,Cc1ccc2oc(=O)cc(/C(=C3/C=CC=N3)c3ccc[nH]3)c2c1,-9.31% (active)
2,O=C1/C(=C/c2ccc(O)cc2)Cc2ccc(Cl)cc21,117%
3,COC(=O)[C@]12CC[C@@H](C)[C@H](C)[C@@H]1C1=CC[C@@H]3[C@@]4(C)CC(=O)[C@H](O)[C@@]5(C)COC(=C45)C[C@@]3(C)[C@]1(C)CC2,-31.7% (active)
4,CCOC(=O)C(=O)Cc1cccnn1,101%
5,COC(=O)[C@]12CC[C@@H](C)[C@H](C)[C@@H]1C1=CC[C@@H]3[C@@]4(C)C[C@@H](O)[C@H](O)[C@@](C)(CO)[C@@H]4[C@H](O)C[C@@]3(C)[C@]1(C)CC2,-36.5% (active)
6,O=C(O)CCCN1C(=O)NC2(C1=O)c1ccccc1-c1ccccc12,100%
7,Cc1ccc(-n2nnc3c(sc4ccccc43)c2=O)cc1,75.1%
8,CCN(CC)CCOC(=O)c1ccc(NC(=O)Nc2cccc(Cl)c2)cc1,96.5%
9,CCOC(=O)[C@@H](Cc1ccccc1)NC(=O)c1[nH]c2ccc(Cl)cc2c(=O)c1C,61.3%
10,CCCCCCCCCCCCCCCC(=O)N1CCN(C)CC1,-3.08% (active)
11,CC(C)C[C@H](NC(=O)Cn1ccc2ccccc2c1=O)B(O)O,9.81% (active)
12,CCCCCC(CCC)COC(=O)c1ccc(OC)cc1 (stereo not given),101%
13,COc1cccc2c1O/C(=C\c1ncc([N+](=O)[O-])n1C)C2=O,6.35% (active)
14,COc1ccc(Cn2cc3c(c2-c2cc(OC)c(OC)c(OC)c2)CCc2cnoc2-3)cc1N,14.8%
15,CCNC1(NC#N)CCCCC1,103%
16,C/C(=N\NC(N)=S)C(C)(C)O,81.2%
17,CC(C)CCN(CCCNc1c2c(nc3cc(Cl)ccc13)CCCC2)CCC(C)C,7.94% (active)
18,NC(=O)c1ccc(Br)o1,97.4%
19,CCN(CC)CCn1c(=N)n(CC(O)c2ccc(Cl)c(Cl)c2)c2ccccc21 (stereo not given),26.4%
20,COC(=O)c1cnc2c(c1)Oc1ccccc1-c1ccnn1-2,85%
